According to PubChem BioAssay AID2638 (Johns Hopkins Ion Channel Center, 2010):
Active and inactive are the calls of the source.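 Rule for the calls: active = compound restoring hERG potassium channel current, after block by a reference inhibitor, at any concentration tried; inactive = no current restored at any concentration tried.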

Target: Voltage-gated inwardly rectifying potassium channel KCNH2 (Homo sapiens) (UniProt Q12809)
Assay: dose-dependent reversal of dofetilide hERG block – manual patch clamp, HEK293 cells, dose response (AID 2638)
Details: tail current; current remaining: measured here: rescue from 100 nM dofetilide block, at 50 µM, stronger effect = higher value unless noted; series mostly up to 100 µM

Sequence of Voltage-gated inwardly rectifying potassium channel KCNH2 (Homo sapiens) (Q12809 whole entry, looked up): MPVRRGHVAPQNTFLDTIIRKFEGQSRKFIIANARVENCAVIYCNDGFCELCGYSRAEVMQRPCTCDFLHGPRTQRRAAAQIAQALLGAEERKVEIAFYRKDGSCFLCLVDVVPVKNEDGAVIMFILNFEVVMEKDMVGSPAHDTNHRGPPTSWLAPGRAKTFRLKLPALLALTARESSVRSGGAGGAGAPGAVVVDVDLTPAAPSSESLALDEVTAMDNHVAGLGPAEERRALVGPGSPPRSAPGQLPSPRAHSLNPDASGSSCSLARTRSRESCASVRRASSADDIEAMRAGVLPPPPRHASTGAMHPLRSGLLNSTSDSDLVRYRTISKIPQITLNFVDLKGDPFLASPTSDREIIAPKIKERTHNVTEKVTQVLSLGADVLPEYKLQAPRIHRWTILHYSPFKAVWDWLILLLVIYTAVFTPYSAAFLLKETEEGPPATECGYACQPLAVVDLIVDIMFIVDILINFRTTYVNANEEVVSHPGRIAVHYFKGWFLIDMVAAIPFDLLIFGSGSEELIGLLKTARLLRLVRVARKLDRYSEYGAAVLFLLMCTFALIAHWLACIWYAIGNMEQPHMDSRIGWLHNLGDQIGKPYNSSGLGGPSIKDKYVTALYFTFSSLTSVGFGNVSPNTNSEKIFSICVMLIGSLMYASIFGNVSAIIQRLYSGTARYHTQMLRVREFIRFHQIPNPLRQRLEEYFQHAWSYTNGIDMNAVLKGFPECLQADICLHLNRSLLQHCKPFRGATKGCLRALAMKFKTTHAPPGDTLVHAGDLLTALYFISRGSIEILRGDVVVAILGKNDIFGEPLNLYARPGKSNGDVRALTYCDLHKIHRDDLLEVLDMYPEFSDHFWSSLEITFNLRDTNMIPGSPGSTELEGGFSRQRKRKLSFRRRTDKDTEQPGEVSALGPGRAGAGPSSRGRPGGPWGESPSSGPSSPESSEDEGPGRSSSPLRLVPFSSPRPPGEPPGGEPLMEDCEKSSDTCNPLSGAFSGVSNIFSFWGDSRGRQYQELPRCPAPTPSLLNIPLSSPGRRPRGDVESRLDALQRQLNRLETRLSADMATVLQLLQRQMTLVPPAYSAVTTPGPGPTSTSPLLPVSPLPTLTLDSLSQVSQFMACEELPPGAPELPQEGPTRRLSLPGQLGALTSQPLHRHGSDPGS

## O=C(COc1ccc2ccccc2c1Br)Nc1cccnc1
  current remaining: 1%
  outcome: inactive

## O=C(O)c1cc(Cl)ccc1Nc1nc2cc(Cl)ccc2o1
  current remaining: 4.15%

## CCC1CCCCN1C(=S)NC(=O)c1cccs1 (centres undefined)
  current remaining: 46.5% [measured here: rescue from 100 nM dofetilide block, at 10 µM, stronger effect = higher value]
